Source: PubChem BioAssay AID2551 (National Center for Advancing Translational Sciences (NCATS), 2010)
The campaign covered roughly 310,000 compounds. About 17,000 (5.5%) were called active. Another 11% or so got no clear call; they are omitted. The call rests on the fitted dose curve; in most records, active means well fitted inhibition curve with a large enough effect; inconclusive means small, poorly fitted or top-dose-only effect, or effect the other way; inactive means no such curve, though single readings can be large or run the other way. The full list was thinned out, with actives kept by preference.

Target: Nuclear receptor ROR-gamma (Mus musculus) (UniProt P51450)
Sequence (P51450 whole entry, looked up): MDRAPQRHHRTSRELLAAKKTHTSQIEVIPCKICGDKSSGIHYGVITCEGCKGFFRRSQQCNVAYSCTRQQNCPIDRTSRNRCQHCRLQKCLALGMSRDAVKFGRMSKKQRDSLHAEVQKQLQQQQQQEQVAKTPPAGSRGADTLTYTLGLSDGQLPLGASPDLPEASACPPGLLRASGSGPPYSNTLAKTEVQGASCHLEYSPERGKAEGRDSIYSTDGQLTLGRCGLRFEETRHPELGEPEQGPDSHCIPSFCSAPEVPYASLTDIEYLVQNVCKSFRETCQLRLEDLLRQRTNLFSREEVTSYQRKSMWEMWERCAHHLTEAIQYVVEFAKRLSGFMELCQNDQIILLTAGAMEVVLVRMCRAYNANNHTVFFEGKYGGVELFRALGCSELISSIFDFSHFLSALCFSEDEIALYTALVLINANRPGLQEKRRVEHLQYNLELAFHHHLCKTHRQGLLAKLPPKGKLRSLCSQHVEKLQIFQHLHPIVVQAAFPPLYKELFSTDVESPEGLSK
Test: qHTS for inhibitors of ROR gamma transcriptional activity; further: nearly all actives have a fitted effect of over 60% in size
Conditions: Drosophila S2 Gal4-RORgamma UAS-luciferase reporter, 20 h; series mostly up to 53.6 µM; activity change, negative = inhibition: at the top concentration
Text: NIH Molecular Libraries Probe Production Network [MLPCN] NIH Chemical Genomics Center [NCGC] MLPCN Grant: R03 DA026211-01 Assay Provider: Dan Littman, New York University Assay Overview: The retinoic acid-related orphan receptor (ROR) gamma is a transcription factor that has a central role in the differentiation of Th17 cells, a subset of T helper cells that secrete the inflammatory cytokines IL-17, IL-17F, and IL-22. Th17 cells have been implicated in graft versus host disease, autoimmune disease and asthma. ROR gamma is induced in naive T helper cells in the presence of TGF-beta combined with IL-6, IL-21, or IL-23, and thereafter directs the expression of the Th17 lineage cytokines. To study the mechanism of action of ROR gamma, an insect cell-based assay was screened. This Drosophila Schneider cell line was stably transfected with two vectors: a gene expressing a fusion of the Gal4 DNA binding domain and ROR gamma transactivation domain under the control of the metallothionine promoter and a Photinus luciferase reporter regulated by the Gal4 binding site enhancer, UAS. […] Small molecule inhibitors of ROR gamma activity are detected by a decrease in luciferase reporter activity.
Assay Protocol Summary: For screening, 600 cells in 4 uL/well were dispensed into white solid 1536-well plates (Grenier) using a solenoid-based dispenser. Following transfer of 23 nL compound or DMSO vehicle by a pin tool, the plates were incubated 1 hr at ambient temperature, and 1 uL/well copper sulfate (700 uM final concentration) was added. The plates were centrifuged 15 s at 1000 RPM and incubated 20 hr at ambient temperature. After addition of 1.5 uL Photinus luciferase detection reagent, the plates were incubated 10 min at ambient temperature and then read by an ViewLux (Perkin Elmer) to detect luminescence. Keywords: NIH Roadmap, MLPCN, MLI, MLSMR, qHTS, NCGC, qHTS, nuclear hormone receptor, retinoic acid-related orphan receptor, ROR gamma
On the % scale 0 is the no-effect control and ±100 the full control effect; potency means the concentration at half of the fitted maximal effect.

Activity change, negative = inhibition, inactive:
Brc1cc(/C=N/n2cnnc2)oc1Br 37.3%
Cc1nc2ccccc2n1CC(=O)N/N=C/c1cccnc1 -11%
CC1CC(C)CN(CCOc2cccc3ccccc23)C1 (configuration not stated) -13.7%
CC(C)(C)n1nnnc1C(c1ccccc1F)N1CCN(C(=O)c2ccco2)CC1 (configuration not stated) 0.521%
COc1ccc(C)cc1NC(=O)CNCc1cccs1 26.6%
CC(C)(C)Nc1c(N)c(=O)oc2ccccc12 13.4%
Cc1nn(-c2ccccc2)c(Cl)c1/C=N/NC(=O)c1nn(C)cc1[N+](=O)[O-] 21.6%
Cc1nc(-c2ccccc2)sc1-c1nnc(C2CC2)o1 -19.7%
CS(=O)(=O)N(CC(=O)N1CCCCCC1)c1cccc(Cl)c1Cl -20.8%
O=C(COc1ccc(S(=O)(=O)Nc2cccc(C(F)(F)F)c2)cc1)N1CCOCC1 39.9%
COc1ccc(S(=O)(=O)/N=C2\C=C(NS(=O)(=O)c3ccccc3)C(=O)c3ccccc32)cc1 -36.9%
COc1cccc(CNC(=O)c2cccnc2Sc2ccc(Cl)cc2)c1 16.6%
CC(C)C[C@H](NC(=O)C1CCC(CNC(=O)[C@@H]2CCCN2C(=O)OC(C)(C)C)CC1)C(=O)O (some centres not stated) -27.2%
O=C(NCCc1ccccn1)c1nc(Cn2cc([N+](=O)[O-])cn2)no1 -0.758%
CC1(C)CC(=O)c2ccc(O)cc2O1 29%
Cc1cccc(N(C)C(=O)c2cc(S(=O)(=O)N3CCCCC3)c[nH]2)c1 13%
COc1ccccc1CNC(=O)C1CCN(S(=O)(=O)c2ccc3c(c2)OCCO3)CC1 -14.7%
C=CCn1c(CNS(=O)(=O)c2ccc(Br)cc2)nnc1SC 2.64%
CCC(=O)Nc1nnc(S(=O)(=O)N(CC(C)C)c2ccccc2)s1 -21.1%
O=C(C1CCCN(S(=O)(=O)c2ccccc2)C1)N1CCN(c2ccc(F)cc2)CC1 (configuration not stated) 16.8%
C=CCNc1nc(N)c([N+](=O)[O-])c(NC2CCCCC2)n1 17.4%
O=C(NCCc1c[nH]c2ccccc12)C1CCN(Cc2ccc(Br)cc2)CC1 65.5%
CCCN1C2CCCC1CC(NC(=O)c1cccc(OC)c1)C2 (configuration not stated) -2.82%
COc1ccc(NC(=O)Nc2cccc3cccnc23)cc1 2.2%
COc1cc2ccccc2cc1C(=O)N(CCN(C)C)c1nc2c(F)cccc2s1 -22.6%
O=C1CCN(C(=S)NCCc2ccccc2)CC1 6.62%
COC(=O)CSc1nc2ccccc2c(=O)n1Cc1ccccc1 -3.52%
O=C(CCc1n[nH]c(=O)[nH]c1=O)N/N=C/c1ccc(Br)o1 -0.308%
C/C(=N\Nc1nc(N2CCOCC2)nc(N2CCOCC2)n1)c1ccc([N+](=O)[O-])cc1 -4.91%
COc1ccccc1CN(C)C(=O)c1cc2ccccc2o1 -5.26%
N#Cc1c(-c2ccccc2)nc(SCc2ccc([N+](=O)[O-])cc2)[nH]c1=O 1%
O=C(N/N=C/c1cccc(Br)c1)c1ccc(N2CCCC2=O)cc1 -8.7%
Cc1sc2ncn(CC(=O)NCCCC(=O)N3CCN(c4ccccc4F)CC3)c(=O)c2c1C 8.6%
CC(=O)c1cccc(NC(=O)CN2C(=O)c3cccnc3Oc3ccc(Cl)cc32)c1 10.5%
COc1ccc(CCNC(=O)c2c(C)nn(-c3ccccc3)c2Cl)cc1 24.7%
Cc1ccc2nc(NCCCNC(=O)c3cnccn3)c(C#N)cc2c1 -1.25%
Cc1ccc2c(c1)c1ncn(CCC3=CCCCC3)c(=O)c1n2C 4.27%
CCOC(=O)c1sc2nc(C)[nH]c(=O)c2c1C 18.3%
COc1cc(S(=O)(=O)N2CCN=C2c2ccccc2)ccc1Cl 4.5%
COc1ccc(C(C(=O)NCC2CCCO2)N(C(=O)Cn2nnc3ccccc32)c2ccc(NC(C)=O)cc2)cc1OC (configuration not stated) -6.87%
CNC(=O)NC(=O)CSc1nnc(-c2ccc(F)cc2)n1CC1CCCO1 (configuration not stated) 10.2%
COc1cccc(CNC(=O)Cn2c(=O)oc3cc(S(=O)(=O)N4CCCCC4)ccc32)c1 -5.77%
COc1ccc(/C=N/NC(=O)Cn2cc(C(F)(F)F)ccc2=O)cc1 -22.5%
CC1CCCCC1NC(=O)c1cn(C)c2ccc(S(=O)(=O)N3CCOCC3)cc2c1=O (configuration not stated) 15.2%
Cc1cc(C(=O)N/N=C/c2ccc(N3CCOCC3)cc2)c(C)o1 1.46%
COC(=O)c1nc(NC(=O)c2ccccc2)n[nH]1 7.37%
CSc1ccc(/C=N\NC(=O)COc2ccc(Cl)cc2Br)cc1 -30.3%
CCOc1ccc(CN2CCN(Cc3ccc4cc(F)ccc4n3)CC2CCO)cc1 (configuration not stated) -21.1%
Cc1cc(C)cc(NC(=O)C2CCCN2S(=O)(=O)c2cccc3cccnc23)c1 (configuration not stated) -19.2%
Cc1cc(C)c2c(-c3ccc(F)cc3)c(C#N)c(=O)n(C)c2n1 -20%
CC(=O)N1CCSc2ccc(S(=O)(=O)N3CCC(C)CC3)cc21 13.9%
Cc1ccc(N(C(=O)c2snc(C(N)=O)c2N)C(C(=O)NCC2CCCO2)c2c[nH]c3ccccc23)cc1 (configuration not stated) 19.8%
CCCCC(C(=O)OCC(=O)c1ccc(OC)cc1)N1C(=O)c2ccccc2C1=O (configuration not stated) 28.3%
CN(C)CCNC(=O)c1[nH]nc2c1CCc1ccccc1-2 -0.392%
Cc1ccc2cc(/C=N/Nc3ccc(C(=O)O)cc3)c(Cl)nc2c1 -43.4%
CCOc1cccc(-n2nnnc2-c2ccc(OC)cc2)c1 35.9%
COC(=O)[C@H](C)NC(=O)Nc1ccc(OC(F)(F)F)cc1 5.22%
CC(C)(C)c1cc[n+](-c2[nH]c(=O)sc2/C=N/N=C(\[O-])c2ccccc2)cc1 -9.35%
CCn1c(SCC(=O)NCC2CCCO2)nc2cc(S(=O)(=O)N3CCCCC3)ccc21 (configuration not stated) 29.2%
CCn1c(Cc2ccc(OC)cc2)nnc1SCC(=O)Nc1ccc(N2CCOCC2)cc1 26.9%
COC(=O)c1cc(S(=O)(=O)NCC2CCN(Cc3ccc(Cl)cc3)CC2)cn1C -5.73%
Cc1cc(C(=O)NCCc2ccc(Cl)cc2)c(C)o1 13.5%
CC1C(=O)Nc2ccccc2N1C(=O)c1c(F)cccc1F (configuration not stated) 44.9%
O=C(CCNc1n[nH]c(=O)[nH]c1=O)N/N=C\c1ccc(Br)cc1 5.32%
CC(=O)Nc1cccc(Nc2nc(-c3cccs3)nc3ccccc23)c1 6.54%
COc1ccc(-c2oc3ncnc(NCCCO)c3c2-c2ccc(OC)cc2)cc1 22.4%
CC1CCCCN1C(=S)NCc1ccccc1 (configuration not stated) -121%
CCc1cc(C(N)=O)c(NC(=O)c2ccc(OC)cc2)s1 3.79%
Cc1cccc([C@@H]2[C@@H]3C(=O)N(Cc4ccccc4)C(=O)[C@@H]3[C@]3(C)C(=O)N(c4ccc(Br)cc4)C(=O)N23)c1 21.2%
CCN(CC)C(=O)COc1coc(CN2CCN(Cc3ccccc3)CC2)cc1=O -0.741%
CC(=O)Nc1cccc(NC(=O)c2ccc3c(c2)CCN3S(C)(=O)=O)c1 -13.8%
COc1ccccc1OCC(O)CN1CCOCC1 (configuration not stated) 6%
CN(CC1CCCO1)S(=O)(=O)c1ccc(C(=O)Nc2ccc([N+](=O)[O-])cc2)cc1 (configuration not stated) 13.7%
Cc1nnc(N/N=C/c2ccccn2)[nH]c1=O -33.5%
CC1CCN(C(=O)/C(=C\c2ccccc2)NC(=O)c2ccccc2)CC1 -6.2%
COc1ccc(C2(O)C(=O)Nc3ccccc32)cc1 (configuration not stated) 7.24%
COc1ccccc1OCC(=O)Nc1c2c(nn1-c1ccc(F)cc1)CS(=O)(=O)C2 21.6%
COc1ccc(Cc2nc(-c3ccccn3)no2)cc1OC -6.71%
O=C(Cc1ccccc1)Nc1cccc(NC(=O)c2ccccc2)c1 28.4%
Cc1cc(C)c(C#N)c(SCC(=O)Nc2ccccc2)n1 -8.89%
COc1cc(/C=N/NC(=O)c2ccc(N3CCCC3=O)cc2)ccc1O 17%
COc1ccccc1CCNS(=O)(=O)c1cc2c3c(c1)C(C)C(=O)N3CCC2 (configuration not stated) 13.9%
CCCCOC(=O)c1ccc(N2C(=O)CC(N3CCN(C/C=C/c4ccccc4)CC3)C2=O)cc1 (configuration not stated) -0.54%
CNC(=S)NNC(=O)c1cccn(Cc2ccccc2)c1=O 38.7%
CCOC(=O)C1(Cc2ccccc2C)CCCN(C(=O)c2ccc(COC)o2)C1 (configuration not stated) 21%
COc1cc2c(cc1OC)/C(=C/C(=O)c1ccc(NC(C)=O)cc1)NCC2 -26.3%

Potency, active:
Cc1ccc(Nc2nc(-c3ccc(O)cc3O)cs2)nc1 8.91 µM
CCOc1ccc(-c2n[nH]c(C)c2-c2ccccn2)c(O)c1 17.8 µM
Oc1c(C(c2ccccn2)N2CCOCC2)ccc2cccnc12 (configuration not stated) 1.26 µM
C=CCn1c(C)cc(C2=NNC(=NCC)SC2)c1C 0.562 µM
COc1cc(OC)cc(C(=O)Nc2ccc(-c3nc4ccccc4o3)c(O)c2)c1 11.2 µM
CCn1c(/C=C/c2ccc([N+](=O)[O-])o2)nc2ccccc2c1=O 7.94 µM
Cc1ccc(CN(Cc2cccnc2)C(=S)Nc2cccc(Cl)c2C)cc1 3.98 µM
Cc1ccc(OCC(=O)NNC(=S)NCc2ccccc2)cc1 1.26 µM
CCCCn1c(=S)[nH]c2cc(S(=O)(=O)N3CCCCC3)ccc21 11.2 µM
CCOc1cccc(/C=C/c2ccc3ccccc3n2)c1OC(C)=O 3.98 µM
CCOC(=O)c1[nH]cnc1C(=O)Nc1ccccc1C 12.6 µM
O=C1c2ccccc2NC(c2ccc(-c3cccc(Cl)c3)o2)N1O (configuration not stated) 11.2 µM
O=C(NC(Nc1nc2ccc([N+](=O)[O-])cc2s1)(C(F)(F)F)C(F)(F)F)c1ccccc1 6.31 µM
O=C(Nc1ccc(NC(=O)c2cccs2)cn1)c1ccco1 11.2 µM
COc1cc(SC)ccc1C(=O)Nc1cc(C)ccn1 6.31 µM
CC(=O)c1c(O)cc2n(c1=O)-c1ccc(Cl)cc1C2(C)C 10 µM
CCC1S/C(=N/N=C/c2ccco2)NC1=O (configuration not stated) 1.26 µM
O=C(CSc1cccc2cccnc12)N/N=C/c1cccnc1 7.08 µM
O=C(N/N=C/c1cc(Cl)cc([N+](=O)[O-])c1O)C(O)(c1ccccc1)c1ccccc1 1 µM
O=C(NC(=S)Nc1cccc2c(O)cccc12)c1cccc(Br)c1 11.2 µM
COCC(C)n1c(C)cc(C(=O)COc2ccc(C)nc2[N+](=O)[O-])c1C (configuration not stated) 12.6 µM
